Several values for one entry are separate records, joined by “and”; a condition that tells them apart may be missing. Identical values can stand only once. Results filed as inconclusive are left out. Where a call stands in place of a potency, no number is given. Where a structure was tested more than once in an assay, its records may differ in their call. Activity calls are given as the source filed them. Calls follow the shape of the dose curve; as a rule, active = well fitted curve in the direction sought with a large enough effect; inconclusive = small, poorly fitted or top-dose-only effect, or another doubt; inactive = no such curve, though single readings can be large; an effect the other way counts as inactive or inconclusive.
Assays:
[1] = system: MKL-1; test: qHTS assay to identify novel small-molecules to repurpose for Merkel cell carcinoma treatment (AID 1296009); details: MCC and control cell lines, CellTiter-Glo viability, 72 h; series mostly up to 46 µM; also: nearly all actives have a fitted effect of over 60% in size; also: potency is read from the fitted curve at half-maximal effect
In short: (§1)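 Cell viability, measured as CellTiter-Glo luminescence, was normalized between DMSO and no-cell wells. The cells had been exposed to 8- or 11-point compound dilutions for 72 hr at 37 degree celsius.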

[2] = system: NIH3T3; test: as above; details: MCC and control cell lines, CellTiter-Glo viability, 72 h; series mostly up to 44.8 µM
In short: as §1

[3] = system: UISO; test: as above; details: MCC and control cell lines, CellTiter-Glo viability, 72 h; series mostly up to 46 µM
In short: as §1

[4] = system: WaGa; test: as above; details: MCC and control cell lines, CellTiter-Glo viability, 72 h; series mostly up to 46 µM
In short: as §1

[5] = system: C33A; test: Primary qHTS to identify gynecologic anti-cancer compounds using libraries of approved drugs and bioactive compounds (AID 1345084); details: Gynecologic cancer cell panel viability, ATPlite luminescence, 48 h; series mostly up to 57.5 µM; also: nearly all actives have a fitted effect of over 55% in size
In short: (§2)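 Five-point cytotoxicity, 48 h drug exposure at 37 C, 5% CO2, on cells seeded 16 h beforehand. ATP content read by ATPlite luminescence.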

[6] = system: CAOV3; test: as above; details: Gynecologic cancer cell panel viability, ATPlite luminescence, 48 h; series mostly up to 57.5 µM
In short: as §2

[7] = system: CASKI; test: as above; details: Gynecologic cancer cell panel viability, ATPlite luminescence, 48 h; series mostly up to 57.5 µM
In short: as §2

[8] = system: Es-2; test: as above; details: Gynecologic cancer cell panel viability, ATPlite luminescence, 48 h; series mostly up to 57.5 µM
In short: as §2

[9] = system: Hek293T; test: as above; details: Gynecologic cancer cell panel viability, ATPlite luminescence, 48 h, control line for the selectivity index; series mostly up to 57.5 µM
In short: as §2

[10] = system: JEG-3; test: as above; details: Gynecologic cancer cell panel viability, ATPlite luminescence, 48 h; series mostly up to 57.5 µM
In short: as §2

[11] = system: PA-1; test: as above; details: Gynecologic cancer cell panel viability, ATPlite luminescence, 48 h; series mostly up to 57.5 µM
In short: as §2

[12] = system: SKOV3; test: as above; details: Gynecologic cancer cell panel viability, ATPlite luminescence, 48 h; series mostly up to 57.5 µM
In short: as §2

[13] = system: Tov-21-G; test: as above; details: Gynecologic cancer cell panel viability, ATPlite luminescence, 48 h; series mostly up to 57.5 µM
In short: as §2

[14] = system: Tov112D; test: as above; details: Gynecologic cancer cell panel viability, ATPlite luminescence, 48 h; series mostly up to 57.5 µM
In short: as §2

[15] = Drug repurposing screens with cells derived from glioblastoma tumor samples (AID 1345199); details: GBM patient neurospheres viability, ATP luminescence, 48 h; also: nearly all actives have a fitted effect of over 40% in size; also: potency is read from the fitted curve at half-maximal effect
In short: (§3)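 Primary testing used CD133+ neurospheres from four GBM patients, seven concentrations, 48 h exposure and ATP-based viability; confirmation added three slower-growing patient lines.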

[16] = system: astro; test: as above; details: viability, ATP luminescence, 48 h; series mostly up to 45.9 µM
In short: as §3

[17] = system: MKL-2; test: qHTS assay to identify novel small-molecules to repurpose for Merkel cell carcinoma treatment (AID 1296009); details: MCC and control cell lines, CellTiter-Glo viability, 72 h; series mostly up to 46 µM; also: nearly all actives have a fitted effect of over 60% in size; also: potency is read from the fitted curve at half-maximal effect
In short: as §1

[18] = system: HeLa; test: Primary qHTS to identify gynecologic anti-cancer compounds using libraries of approved drugs and bioactive compounds (AID 1345084); details: Gynecologic cancer cell panel viability, ATPlite luminescence, 48 h; series mostly up to 57.5 µM; also: nearly all actives have a fitted effect of over 55% in size
In short: as §2

[19] = system: OV90; test: as above; details: Gynecologic cancer cell panel viability, ATPlite luminescence, 48 h; series mostly up to 57.5 µM
In short: as §2

[20] = at 20 µM (top of the series), tumour line C

With `OCCN(CCO)c1nc(N2CCCCC2)c2nc(N(CCO)CCO)nc(N3CCCCC3)c2n1` the Potency [1] was “inactive”, the outcome [2] was “inactive” and the Potency [3] was “inactive”. The Potency [4] was “inactive”, the Potency [5] was “inactive” and the Potency [6] was “inactive”. The Potency [7] was “inactive”, the Potency [8] was “inactive” and the Potency [9] was “inactive”. For the same compound, the Potency [10] was “inactive”, the Potency [11] was “inactive” and the Potency [12] was “inactive”. The Potency [13] was “inactive”, the Potency [14] was “inactive” and the activity, negative = cell killing ([15]; at 45.9 µM (top of the series), tumour line B) was -2.66% (inactive). The activity, negative = cell killing ([15]; at 45.9 µM (top of the series), tumour line D) was -18.5% (inactive), the activity, negative = cell killing ([15]; at 46 µM (top of the series), tumour line A) was -9.97% (inactive) and the activity, negative = cell killing ([15]; at 46.1 µM (top of the series), tumour line C) was 1.47% (inactive). The Potency [16] was “inactive”.

For `Clc1ccccc1C(c1ccccc1)(c1ccccc1)n1ccnc1`, the Potency [1] was “inactive”, the Potency [17] was “inactive” and the Potency [3] was “inactive”. The Potency [4] was 23.7 µM (active) and inactive, the Potency [6] was “inactive” and the Potency [7] was “inactive”. The Potency [8] was “inactive”, the Potency [18] was “inactive” and the Potency [10] was “inactive”. The Potency [12] was “inactive”, the Potency [13] was “inactive” and the Potency [14] was “inactive”. For the same compound, the activity, negative = cell killing [15, 20] was 1.49% (inactive), the Potency ([15]; tumour line A) was 11.2 µM (active) and the Potency [16] was “inactive”.

For `O=C(c1ccc(OCCN2CCCCC2)cc1)c1c(-c2ccc(O)cc2)sc2cc(O)ccc12`, the Potency [1] was “inactive”, the Potency [17] was 15 µM (active) and the Potency [3] was “inactive”. For the same compound, the Potency [4] was “inactive”, the Potency [5] was “inactive” and the Potency [7] was “inactive”. For the same compound, the Potency [8] was “inactive”, the Potency [18] was “inactive” and the Potency [9] was “inactive”. For the same compound, the Potency [10] was “inactive”, the Potency [19] was “inactive” and the Potency [13] was “inactive”. For the same compound, the Potency [14] was “inactive” and the Potency [16] was 17.8 µM (active).

With `CN1C(C(=O)Nc2ccccn2)=C(O)c2ccccc2S1(=O)=O` the Potency [1] was “inactive and 10.5 µM (active)”, the Potency [17] was “inactive” and the Potency [3] was “inactive”. For the same compound, the Potency [4] was “inactive and 16.6 µM (active)”, the Potency [5] was “inactive” and the Potency [7] was “inactive”. The Potency [8] was “inactive”, the Potency [18] was “inactive” and the Potency [9] was “inactive”. For the same compound, the Potency [10] was “inactive”, the Potency [19] was “inactive” and the Potency [11] was “inactive”. For the same compound, the Potency [13] was “inactive”, the Potency [14] was “inactive” and the activity, negative = cell killing [15, 20] was -3.14% (inactive). The activity, negative = cell killing ([15]; at 21.2 µM (top of the series), tumour line B) was -6.49% (inactive), the activity, negative = cell killing ([15]; at 21.2 µM (top of the series), tumour line D) was 0.702% (inactive) and the Potency [16] was “inactive”.

Reference: PubChem BioAssay (NCATS)
